# Assay results reported in the supplement of paper PMC8728848.
# The sample as a whole holds a higher share of the strongest signals than the screen did.
# Experiments:
# Assay in all cases: glycan array binding signal (z-score within array); higher = stronger binding
# Settings in all cases: glycan notation: IUPAC condensed, linker removed
# [1] = tested on: Gal(b1-4)GlcNAc(b1-3)Gal(b1-4)GlcNAc(b1-3)Gal(b1-4)GlcNAc
# Method in brief: (§1)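 From the Consortium for Functional Glycomics database, 3228 arrays were curated, keeping only those whose protein sequence was available. Binding is given as a within-array Z-score averaged across arrays sharing a protein sequence and across linkers. Negative Z-scores can be read as non-binding.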
# [2] = tested on: Gal(b1-4)GlcNAc(b1-3)Gal(b1-4)[Fuc(a1-3)GlcNAc(b1-6)]Gal(b1-4)Glc
# Method in brief: as §1
# [3] = tested on: Gal3S(b1-3)[Fuc(a1-4)]GlcNAc
# Method in brief: as §1
# [4] = tested on: Gal(b1-4)GlcNAc(b1-3)Gal(b1-4)GlcNAc(b1-3)Gal(b1-4)GlcNAc(b1-3)Gal(b1-4)GlcNAc(b1-3)Gal(b1-4)GlcNAc(b1-2)Man(a1-3)[Gal(b1-4)GlcNAc(b1-3)Gal(b1-4)GlcNAc(b1-3)Gal(b1-4)GlcNAc(b1-3)Gal(b1-4)GlcNAc(b1-3)Gal(b1-4)GlcNAc(b1-2)Man(a1-6)]Man(b1-4)GlcNAc(b1-4)[Fuc(a1-6)]GlcNAc
# Method in brief: as §1
# [5] = tested on: Gal(b1-4)GlcNAc(b1-3)Gal(b1-4)GlcNAc(b1-3)Gal(b1-4)GlcNAc(b1-3)Gal(b1-4)GlcNAc(b1-3)Gal(b1-4)GlcNAc(b1-3)Gal(b1-4)GlcNAc(b1-2)Man(a1-3)[Gal(b1-4)GlcNAc(b1-3)Gal(b1-4)GlcNAc(b1-3)Gal(b1-4)GlcNAc(b1-3)Gal(b1-4)GlcNAc(b1-3)Gal(b1-4)GlcNAc(b1-3)Gal(b1-4)GlcNAc(b1-2)Man(a1-6)]Man(b1-4)GlcNAc(b1-4)GlcNAc
# Method in brief: as §1
# [6] = tested on: Gal(b1-4)GlcNAc(b1-3)[Fuc(a1-3)GlcNAc(b1-6)]Gal(b1-4)Glc
# Method in brief: as §1
# Gal3S(b1-4)GlcNAc = tested on: Gal3S(b1-4)GlcNAc
# Method in brief: as §1
# [7] = tested on: Gal3S(b1-4)[Fuc(a1-3)]GlcNAc
# Method in brief: as §1
# [8] = tested on: Gal(b1-4)GlcNAc(b1-3)Gal(b1-4)[Fuc(a1-3)]GlcNAc(b1-3)Gal(b1-4)[Fuc(a1-3)]GlcNAc
# Method in brief: as §1
# [9] = tested on: Gal(b1-4)GlcNAc(b1-3)GalNAc
# Method in brief: as §1
# Gal(b1-4)Glc = tested on: Gal(b1-4)Glc
# Method in brief: as §1
# Gal3S(b1-4)Glc = tested on: Gal3S(b1-4)Glc
# Method in brief: as §1
# [10] = tested on: Gal(b1-4)GlcNAc(b1-3)Gal(b1-4)GlcNAc(b1-3)GalNAc
# Method in brief: as §1
# Gal(b1-6)Gal = tested on: Gal(b1-6)Gal
# Method in brief: as §1
# Gal3S(b1-3)GlcNAc = tested on: Gal3S(b1-3)GlcNAc
# Method in brief: as §1
# Gal(b1-4)GlcNAc = tested on: Gal(b1-4)GlcNAc
# Method in brief: as §1
# Gal3S(b1-3)GalNAc = tested on: Gal3S(b1-3)GalNAc
# Method in brief: as §1
# [11] = tested on: Gal3S(b1-4)[Fuc(a1-3)]Glc6S
# Method in brief: as §1
# [12] = tested on: Gal(b1-4)GlcNAc(b1-6)[Gal(b1-3)]GalNAc
# Method in brief: as §1
# [13] = tested on: Gal(b1-4)GlcNAc(b1-3)Gal(b1-4)GlcNAc
# Method in brief: as §1
substance,measurement,setting,value
"SiiE (Salmonella typhimurium), A0A0H3NVH0",glycan array binding signal (z-score),[1],0.446
same,glycan array binding signal (z-score),[2],-0.187
same,glycan array binding signal (z-score),[3],-0.012
AgI/IIC123-GFP (Streptococcus mutans),glycan array binding signal (z-score),[4],5
same,glycan array binding signal (z-score),[5],1.82
same,glycan array binding signal (z-score),[6],0.19
same,glycan array binding signal (z-score),Gal3S(b1-4)GlcNAc,-0.345
same,glycan array binding signal (z-score),[7],0.852
Epa22,glycan array binding signal (z-score),[8],-0.575
same,glycan array binding signal (z-score),[9],-0.621
same,glycan array binding signal (z-score),[6],-0.173
LcI (Legionella pneumophila),glycan array binding signal (z-score),Gal(b1-4)Glc,0.081
same,glycan array binding signal (z-score),Gal3S(b1-4)Glc,3.4
AgI/II Vhelical-GFP (Streptococcus mutans),glycan array binding signal (z-score),[4],-0.113
same,glycan array binding signal (z-score),[10],6.41
"Wza (Escherichia coli), P0A930",glycan array binding signal (z-score),[1],2.94
same,glycan array binding signal (z-score),Gal(b1-6)Gal,-0.876
same,glycan array binding signal (z-score),Gal3S(b1-3)GlcNAc,0.986
"SpGH101 (Streptococcus pneumoniae), Q8DR60",glycan array binding signal (z-score),Gal(b1-4)GlcNAc,-0.157
same,glycan array binding signal (z-score),Gal3S(b1-3)GalNAc,5.02
same,glycan array binding signal (z-score),[11],0.164
"GspB (Streptococcus gordonii), Q939N5",glycan array binding signal (z-score),[1],-0.783
same,glycan array binding signal (z-score),[12],-0.739
"BambL (Burhholderia ambifaria), Q0B4G1",glycan array binding signal (z-score),[13],-0.314
same,glycan array binding signal (z-score),[3],0.713
